From PubChem BioAssay AID1851 (National Center for Advancing Translational Sciences (NCATS), 2009)
Values joined by “and” are separate entries in the source; they are usually repeats but may differ in a detail not shown here. Equal entries are not always repeated. The campaign covered roughly 16,000 compounds. About 4,000 (25%) were called active. Roughly 26% stayed inconclusive and do not appear here. A selection follows. Unmarked numbers belong to inactive results. Calls follow the shape of the dose curve; as a rule, active = well fitted curve in the direction sought with a large enough effect; inconclusive = small, poorly fitted or top-dose-only effect, or effect the other way; inactive = no such curve, though single readings can be large or run the other way.

molecular target: Cytochrome P450 2C9 (Homo sapiens) (UniProt P11712); assay: Cytochrome panel assay with activity outcomes; conditions: recombinant CYP, pro-luciferin dealkylation, luminescence, p450-cyp2c9; series mostly up to 57.1 µM
% is scaled to controls: 0 for no effect and ±100 for the full control effect.

Sequence of Cytochrome P450 2C9 (Homo sapiens) (P11712 whole entry, looked up): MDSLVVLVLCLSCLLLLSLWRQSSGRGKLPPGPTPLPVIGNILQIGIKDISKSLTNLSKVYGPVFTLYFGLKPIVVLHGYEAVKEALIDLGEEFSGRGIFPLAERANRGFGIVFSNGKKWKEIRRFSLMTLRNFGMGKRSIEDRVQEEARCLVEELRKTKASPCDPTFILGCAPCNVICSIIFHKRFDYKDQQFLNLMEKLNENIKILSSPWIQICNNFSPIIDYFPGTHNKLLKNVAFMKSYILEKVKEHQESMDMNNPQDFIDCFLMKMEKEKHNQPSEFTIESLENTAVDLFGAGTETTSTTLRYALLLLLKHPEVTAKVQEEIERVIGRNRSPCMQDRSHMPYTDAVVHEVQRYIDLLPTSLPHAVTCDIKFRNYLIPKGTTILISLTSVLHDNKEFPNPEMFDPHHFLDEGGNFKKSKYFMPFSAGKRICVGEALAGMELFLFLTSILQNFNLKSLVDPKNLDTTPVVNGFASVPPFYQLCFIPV

Compound	AC50	activity, negative = inhibition
COCC(=O)N1CCC2(CC1)CCN(c1ncccn1)CC2	inactive	–
Cc1c(C(=O)N/N=C/c2ccccc2)sc(=S)n1C	inactive	–
c1csc(CNCCCN2CCOCC2)c1	inactive	–
COc1ccc(O[C@H]2C=C[C@@H](c3ccccc3)O[C@H]2CO/N=C(/C)CCC(=O)OC[C@@H]2O[C@H](C#Cc3ccccc3)C=C[C@@H]2Oc2ccc(C)cc2)cc1	–	-16.6% [at 11.4 µM]
CCCCCC/C(C)=C1/SC(=S)NC1=O	5.01 µM (active)	–
COc1ccc(Oc2ncc3nc(CCc4ccccc4)c(=O)n(C)c3n2)cc1	10 µM (active)	–
CCc1ccc(N2CC(C(=O)NC3=NCCS3)CC2=O)cc1 (centres undefined)	12.6 µM (active)	–
CN(C)CCCN1c2ccccc2Sc2cnccc21	–	5.82% [at 11.4 µM]
O=C1C2[C@@H](c3ccccc3)N[C@@H](c3ccccc3)C1[C@H](c1ccccc1)N[C@H]2c1ccccc1	–	-3.9% [at 11.4 µM]
N#C/C(=C\c1cc(Cl)cc(Cl)c1O)C(=O)NC1CCCCC1	12.6 µM (active)	–
COc1ccc(/C=C2\N=C(SC)N(C)C2=O)cc1	25.1 µM (active)	–
COc1cccc(C2C(C(=O)c3cc4ccccc4o3)=C(O)C(=O)N2c2cc(C)on2)c1OC (centres undefined)	14.1 µM (active)	–
COc1ccc(CNc2ncncc2-c2ccccc2CN(C)C)c(OC)c1	–	-5.35% [at 2.29 µM]
Cc1ccc([N+](=O)[O-])cc1NC(=S)NC(=O)CC(C)(C)C	2.24 µM (active)	–
CCN1C(=O)C(CC(=O)Nc2ccc(OC)cc2)N(Cc2cccs2)C1=S (centres undefined)	7.08 µM (active)	–
CCOC(=O)c1ccc(NC(=O)Nc2ccc3c4c(cccc24)C(=O)N3CC)cc1	20 µM (active)	–
Cc1cc(C(=O)Nc2c(C)n(C)n(-c3ccccc3)c2=O)c2ccccc2n1	inactive	–
Cc1cc(=O)[nH]c(SCC(=O)Nc2nc3c(s2)CCCC3)n1	15.8 µM (active)	–
O=C(O)c1c2ccccc2cc2ccccc12	inactive	–
COCCn1c(=O)c(-c2ccccc2)nc2cnc(Oc3ccccc3)nc21	10 µM (active)	–
CC(C)(C)N1C(=O)[C@H]2[C@H]3[C@H](O)[C@H](O)C/C(=N/NC(=O)OCc4ccccc4)[C@@H]3CC[C@@H]2C1=O	–	29.2% [at 11.4 µM]
COc1ccccc1N1CCN(c2nc(-c3ccccc3)cc(C(F)(F)F)n2)CC1	5.62 µM (active)	–
CCCCOC(=O)NS(=O)(=O)c1sc(CC(C)C)cc1-c1ccc(Cn2c(CC)nc3c(C)cc(C)nc32)cc1	12.6 µM (active)	–

Compound	AC50	activity, negative = inhibition
CCOCC(=O)Nc1cc(C(=O)Nc2ccccc2)ccc1Cl	5.62 µM (active)	–
COc1cc([C@H](O)CO)ccc1O	inactive	–
CC(C)NC(=O)N1CCCC2(CCN(C(=O)c3ccncc3)CC2)C1	inactive	–
COc1cc(N=c2ssnc2Cl)cc(OC)c1OC	6.31 µM (active)	–
Cc1cnc(CNc2ncnc3ccc(-c4ccccc4Cl)cc23)cn1	–	-25% [at 2.29 µM]
COC(=O)[C@@H]1O[C@@H](SCCN)[C@@H](O)[C@H](O)[C@H]1O	–	15% [at 11.4 µM]
CCc1cc2c(=O)c(-c3nc4ccccc4n3C)c(C)oc2c(CN(CC)CC)c1O	14.1 µM (active)	–
CC(C)(C)c1ccc(CN(Cc2ccco2)Cc2nnnn2C2CCCC2)cc1	3.55 µM (active)	–
COc1ccc2[nH]cc(CCNc3nc(-c4ccccc4OC)nc4ccccc34)c2c1	–	-1.54% [at 2.29 µM]
CSc1nc(NC2CCCC2)c([N+](=O)[O-])c(NC2CCCC2)n1	2 µM (active)	–
CC(=O)OC[C@H]1O[C@@H](ON=C(C)C)[C@H](OC(C)=O)[C@@H](OC(C)=O)[C@H]1OC(C)=O	–	6.05% [at 11.4 µM]
C=C(C)C1CC=C(C)/C(=N/NC(=O)c2ccc(NC(=O)c3cccc(C)c3)cc2)C1 (centres undefined)	1.58 µM (active)	–
O=S(=O)(O)C1CCNCC1	inactive	–
CC[C@@]12CCCN3CCc4c(n(c5ccccc45)C(=O)C1)[C@H]32	inactive	–
COc1cc(-c2nnc(COC(=O)c3c4c(nc5ccccc35)CCCC4)o2)cc(OC)c1OC	2 µM (active)	–
O=C(c1ccc(F)cc1)C1CCN(C(=S)Nc2ccccc2)CC1	8.91 µM (active)	–
CCOC(=O)N/N=C1/C[C@@H](O)[C@@H](O)[C@@H]2[C@@H]3C(=O)N(Cc4ccccc4)C(=O)[C@H]3CC[C@@H]12	–	23.5% [at 11.4 µM]
NC1=NC2(CCCCCC2)n2c(nc3ccccc32)N1	inactive	–
NC(=O)N/N=C\c1ccc([N+](=O)[O-])o1	inactive	–
COc1cccc(-c2cncnc2NC2CCNCC2)c1	–	28.5% [at 2.29 µM]
c1ccc2sc(SCCSc3nc4ccccc4s3)nc2c1	–	23.1% [at 11.4 µM]
O=C1CN(C(=O)c2ccc(Br)o2)C(c2ccc(F)cc2)c2cc(Cl)ccc2N1 (centres undefined)	6.31 µM (active)	–
COc1ccc(/C=C2\SC(=O)N(CCNC(=O)C3CC(=O)N(c4ccccc4)C3)C2=O)cc1 (centres undefined)	7.94 µM (active)	–

Compound	AC50	activity, negative = inhibition
COCC(=O)N1CCC2(CC1)CCN(C(c1ccccc1)c1ccccc1)CC2	inactive	–
CO[C@H]1[C@H](O[C@H]2O[C@@H](C)[C@@H](O[C@@H]3C[C@](C)(O)[C@H](OC(=O)CC(C)C)[C@H](C)O3)[C@@H](N(C)C)[C@@H]2O)[C@@H](CC=O)C[C@@H](C)[C@@H](O)/C=C\C=C/C[C@@H](C)OC(=O)C[C@H]1OC(C)=O	inactive	–
CC(C)(C)c1ccc(OCC(=O)NNC(=O)Cc2cccs2)cc1	inactive	–
c1csc(CNc2nc(-c3ccoc3)nc3ccccc23)c1	–	-11.2% [at 2.29 µM]
c1cncc(-c2cccnc2)c1	inactive	–
O=C1CN=C(Nc2ccccc2)N1Cc1cccs1	17.8 µM (active)	–
COC(=O)/C(=C\C(=O)c1ccccc1)Nc1cccc(C(F)(F)F)c1	15.8 µM (active)	–
O=C=Nc1ccc(Cc2ccc(N=C=O)cc2)cc1 (tested in a mixture with another compound)	–	2.55% [at 11.4 µM]
Cc1onc(-c2ccccc2Cl)c1C(=O)Nc1nnc(Cc2ccc(Cl)cc2)s1	1.26 µM (active)	–
CSc1nncn1/N=C/c1ccc2c(c1)OCO2	inactive	–
COc1ccc(CCN(C)CCc2ccc(OC)c(OC)c2)cc1OC	inactive	–
CCOc1cc(CNCCc2ccc(S(N)(=O)=O)cc2)cc(Cl)c1OCc1ccccc1	12.6 µM (active)	–
Cc1noc(C)c1-c1cncnc1NCCN1CCOCC1	–	-15.1% [at 2.29 µM]
O=C(Nc1ccc(Cl)cc1)c1cnc(-c2ccccc2)nc1-c1ccccc1	0.794 µM (active)	–
Cc1cccn2c(=O)c(C=NCc3ccco3)c(Nc3ccc(SC(F)F)cc3)nc12	inactive	–
CCN1C(=O)[C@H]2[C@H]3[C@H](O)[C@H](O)C/C(=N/O[C@@H](C)c4cn([C@H]5COC[C@H]5O)nn4)[C@@H]3CC[C@@H]2C1=O	–	9.59% [at 11.4 µM]
CCOC(=O)CN1C(=O)Nc2ccc(Br)cc2C1c1ccccc1 (centres undefined)	6.31 µM (active)	–
CCOC(=O)c1c(-c2ccccc2)cn2ccccc12	3.55 µM (active)	–
CCCNC(=O)Cn1cnc2sc(C(=O)Nc3ccc4c(c3)OCO4)c(C)c2c1=O	1.12 µM (active)	–
S=c1c2[nH]cnc2ncn1CCSc1ncnc2nc[nH]c12	–	-0.398% [at 11.4 µM]
N#Cc1cccc(-c2nccc(NCc3cccnc3)n2)c1	–	-11.5% [at 2.29 µM]
COCC(=O)O[C@]1(CCN(C)CCCc2nc3ccccc3[nH]2)CCc2cc(F)ccc2[C@@H]1C(C)C	inactive	–
Cc1cc2ncn(/N=C/c3ccc([N+](=O)[O-])o3)c2cc1C	inactive	–

Compound	AC50	activity, negative = inhibition
CCc1ccc(N(C(=O)c2ccoc2C)C(C(=O)NC2CCCC2)c2ccc(OC)cc2)cc1 (centres undefined)	28.2 µM (active)	–
COc1ccc2c(=O)cc(-c3ccncc3)oc2c1OC	–	-7.78% [at 11.4 µM]
O=C(O)CCCSc1nc2ccccc2s1	–	-7.61% [at 11.4 µM]
CCCCC(=O)NCCc1c(Cc2ccccc2)[nH]c2ccccc12	inactive	–
OCCNCCCOc1cccc(Cl)c1Cl	inactive	–
CCCS(=O)(=O)N1CCCC(C(=O)N2CCN(C(=O)OCC)CC2)C1 (centres undefined)	inactive	–
Nc1ncnc2c1ncn2C[C@@H](O)C(=O)O	–	-0.945% [at 11.4 µM]
Cc1ccc2c(c1)N(CC(=O)NC1CCC(C)CC1)C(=O)CO2 (centres undefined)	inactive	–
O=c1c(-c2cc(F)cc(F)c2)nc2cnc(N3CCNCC3)nc2n1C1CC1	0.158 µM (active)	–
COc1ccc(C(=O)NN)cc1COc1ccc(Br)cc1	8.91 µM (active)	–
C[N+](C)(C)c1nc(N)nc2c1ncn2[C@H]1O[C@@H](CO)[C@@H](O)[C@H]1O	–	12.2% [at 11.4 µM]
COCCCNC(=O)C1CC(=O)N(CCc2ccc(OC)c(OC)c2)C1 (centres undefined)	inactive	–
O=C(CCS(=O)(=O)c1cccc2nsnc12)NC1CCCCC1	inactive	–
c1ccn(-c2ccc(N3CCOCC3)cc2)c1	inactive	–
N[C@@H](CSCc1ccc(I)cc1)C(=O)O	–	12.7% [at 11.4 µM]
OCCCCNCc1ccc(OCc2ccccc2Cl)cc1	inactive	–
CCc1cc2c(nc1CC)CCN(CC/C(C)=N/O[C@@H](C)c1cn([C@H](CO)Cc3ccccc3)nn1)C2	–	1.31% [at 11.4 µM] and -5.84% [at 11.4 µM]
COCCNC(=O)c1onc(CSc2ccccc2F)c1C(=O)O	15.8 µM (active)	–
CC(=O)Nc1ccc(NC(=O)C/C(C)=N/NC(=O)C(=O)N2CCCC2)cc1	inactive	–
COC(=O)c1ccc(Oc2nc(N(C)C)nc(N3CCOCC3)n2)cc1	inactive	–
